G9a block – G9a (human) methyltransferase inhibition. G9a H3K9 monomethylation, AlphaScreen, 2 h. Potency, µM (series often up to 102 µM), actives largely listed as inhibitors. 350,000 tested, 8.8% active. AID 504332; note: nearly all actives have a fitted effect of over 75% in size
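Step 1: enzyme (final 20 nM) with compound, 15 min RT. Step 2: substrate peptide 500 nM and SAM 20 uM, 2 h RT. Step 3: anti-H3K9me1 antibody and AlphaScreen beads, 10 min, then plate read.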
HP1b chromo inh – inhibitors of HP1-beta chromodomain binding to methylated histone tails; P83916; AlphaScreen HP1-beta / biotin-H3K9me3 peptide binding; 390,000 tested, 0.56% active; AID 540317; Potency, µM (series often up to 114 µM), hits mostly inhibitors; note: nearly all actives have a fitted effect of over 70% in size
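HP1-beta protein (50 nM final) preincubated 30 min at room temperature with biotinylated H3(1-18)K9me3 peptide (50 nM) in PBS pH 7.4, 0.01% Tween-20, then compound added for 30 min. AlphaScreen streptavidin donor/nickel chelate acceptor beads (10 ug/mL final), 30 min dark, luminescence read.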
Sfp PPTase inh – Sfp phosphopantetheinyl transferase inhibition | Potency, µM, most hits filed as inhibitors | AID 1490 | Q9F4F7 | Biochemical Sfp PPTase activity, qHTS | 310,000 tested, 3.5% active;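 note: the enzyme is Sfp with the accession as filed and its product quenches rhodamine fluorescence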
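Step 1, compound plus 15 nM Sfp-PPTase, 15 min, room temperature. Step 2, add rhodamine-CoA (5 uM) and BHQ-2-YbbR (12.5 uM). Step 3, read 525/598 nm fluorescence at 0 and 30 min.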
BAZ2B inh – inhibitors of human BAZ2B bromodomain; AID 504333; Q9UIF8; Potency, µM (top dose mostly 114 µM), actives largely listed as inhibitors; AlphaScreen BAZ2B-H3K14Ac peptide displacement; 360,000 tested, 4.4% active; note: nearly all actives have a fitted effect of over 60% in size
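Complex of BAZ2B and biotin-H3K14Ac (50 nM apiece) forms over 30 min at RT, then faces library compounds up to 110 uM for another 30 min; AlphaScreen beads added, 20 min dark incubation, luminescence read.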
TDP1 inh – blocks human tyrosyl-DNA phosphodiesterase 1. Q9NUW8. AID 485290. Potency, µM (highest dose often 130 µM), actives largely listed as inhibitors. 350,000 tested, 0.28% active. recombinant TDP1, AlphaScreen DNA substrate cleavage; note: nearly all actives have a fitted effect of over 40% in size
Target sequence (Q9NUW8 whole entry, looked up): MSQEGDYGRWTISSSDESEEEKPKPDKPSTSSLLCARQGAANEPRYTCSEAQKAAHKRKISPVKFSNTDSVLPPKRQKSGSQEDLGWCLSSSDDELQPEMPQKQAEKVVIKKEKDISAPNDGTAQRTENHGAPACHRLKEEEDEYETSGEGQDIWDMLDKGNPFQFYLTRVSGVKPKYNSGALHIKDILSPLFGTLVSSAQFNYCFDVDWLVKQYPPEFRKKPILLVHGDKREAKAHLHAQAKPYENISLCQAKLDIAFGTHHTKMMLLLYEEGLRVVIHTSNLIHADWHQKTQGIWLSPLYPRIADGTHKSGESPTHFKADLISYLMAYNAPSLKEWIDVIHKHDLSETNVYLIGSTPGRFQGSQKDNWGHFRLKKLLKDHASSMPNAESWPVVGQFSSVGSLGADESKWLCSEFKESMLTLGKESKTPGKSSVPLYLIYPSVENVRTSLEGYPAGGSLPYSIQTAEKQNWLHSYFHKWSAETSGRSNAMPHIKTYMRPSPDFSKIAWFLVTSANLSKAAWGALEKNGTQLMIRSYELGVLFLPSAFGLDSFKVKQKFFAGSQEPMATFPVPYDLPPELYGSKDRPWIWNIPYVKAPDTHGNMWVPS
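Compounds were preincubated with Tdp1 (1 nM final) for 15 min at room temperature before substrate (15 nM final) started a 5 min reaction; beads (10 ug/ml final) were then added for 10 min before AlphaScreen detection.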
JMJD2A Tudor – JMJD2A Tudor domain (human) inhibition; AlphaScreen JMJD2A-Tudor / H3K4me3 peptide binding; 390,000 tested, 4.4% active; Potency, µM (doses to about 114 µM), hits mostly inhibitors; O75164; note: nearly all actives have a fitted effect of over 50% in size
Hits are given with their value; n = inactive; u = inconclusive; x = no result shown; ! = a repeat was not active; [ ] = dose if it differs, or a comment. Rows were chosen to be rich in hits. Some 12% of all compounds tested hit in one or more screens of this group. Calls come from the whole dose curve; as a rule, active = well fitted curve in the direction sought with a large enough effect; inconclusive = small, poorly fitted or top-dose-only effect, or another doubt; inactive = no such curve, though single readings can be large; an effect the other way counts as inactive or inconclusive.

SMILES | G9a block | HP1b chromo inh | Sfp PPTase inh | BAZ2B inh | TDP1 inh | JMJD2A Tudor
O=C(Nc1ccc(C(=O)O)cc1)/C(=C\c1ccc2c(c1)OCO2)NC(=O)c1ccc(Br)o1 | n | n | n | n | n | 44.7µM
COC(=O)N1C(=O)[C@@](CC(C)C)(c2ccccc2)N1C(=O)OC | 50µM | x | n | n | x | x
Cc1ccc(/C(O)=C/c2nc3cc(C)ccc3oc2=O)cc1 | x | n | n | n | n | n
COc1ccccc1CNC(=O)CSc1ccc(-c2ccncc2)nn1 | n | n | n | n | n | n
O=c1c2ccccc2nc2n1CC/C2=C\N1CCN(c2ccc([N+](=O)[O-])cc2)CC1 | x | n | x | x | x | u
Cc1cc(N2CCN(Cc3cn(C)nc3-c3cccc(Cl)c3)CC2)cc(C)n1 | x | n | n | 44.7µM | n | n
O=C(N/N=C/c1cc(Cl)ccc1O)c1cccnc1 | x | n | n | 7.9µM | x | 45µM
Cc1ccc(NC(=O)Cn2nnc(C(=O)NCc3ccc4c(c3)OCO4)c2N)cc1 | n | n | n | n | n | n
O=C(N/N=C/c1cccc2nccnc12)c1ccccc1O | n | n | u | 28µM | n | n[11.4 µM]
Cc1ccc(-n2c(C)nc3c(cnn3-c3ccccc3Cl)c2=O)cc1C | n | n | n | n | n | n
Cc1ccc(-c2csc(N3CCC[C@@H]3C(=O)NCCn3c(-c4ccncc4)nc4ccccc43)n2)cc1 | 45µM | n | n | 45µM | x | u
COc1cc(NC(=O)c2ccc3nsnc3c2)cc(OC)c1OC | u | n | n | u | n | n
Cc1csc(SCC(=O)Nc2cc(S(=O)(=O)N3CCOCC3)ccc2N2CCOCC2)n1 | n[12.7 µM] | n | n | n | n | n
C[C@@H]1NC(=O)N(CCCn2ccnc2)C1=O | n | n | n | 50µM | x | n
COC(=O)CSc1nnc(CNC(=O)c2cc(OC)cc(OC)c2)n1-c1ccc(F)cc1 | n | n | n | n | n | n
CC1CCc2c(sc(NC(=O)c3cc(-c4ccc(Br)cc4)on3)c2C(N)=O)C1 (centres undefined) | n | n | x | n | n | n
COc1ccc(CCNC(=O)Cn2nc(C)c3c(C)n(-c4ccc(C)cc4)nc3c2=O)c(OC)c1 | u | n | x | 50µM | x | u
Cc1cccc(C(=O)Nc2cccc(C(=O)N/N=C/c3cccc(C)n3)c2)c1 | n | n | n | n | x | n
CC(C)=C1C(=O)C(c2ccccc2)=C2CN3C(=O)N(CCc4ccccc4)C(=O)[C@]3(Cc3ccccc3)[C@H]21 | x | x | n | x | n | x
CCC(C(=O)OC)n1nnc2sc(-c3ccccc3)cc2c1=O (centres undefined) | n | n | x | n | n | n
CC1=CC(C)(C)Nc2ccccc21 | n[0.501 µM] | n | 79µM | 50µM! | n | u
Cn1c2ccccc2c(=O)c2ccc(C#Cc3ccc(N)cc3)cc21 | 50.1µM | n | n | n | x | n
CC(=O)N1CC(C)Sc2ccc(S(=O)(=O)N3CCCCC3)cc21 (centres undefined) | n | n | n | u | n | n
COc1cccc(-c2nnc(-c3ccccc3[N+](=O)[O-])o2)c1 | n | n | n | n | x | n
CCCCNc1ccc2c(c1)C1CC2CCN1C(=O)OCc1ccccc1 (centres undefined) | x | n | x | x | x | 25.1µM
SMILES | G9a block | HP1b chromo inh | Sfp PPTase inh | BAZ2B inh | TDP1 inh | JMJD2A Tudor
COc1ccc(/C(O)=C2/C(=O)C(=O)N(CCN(C)C)C2c2ccc(C)cc2)cc1Cl (centres undefined) | 89µM | n | n | n | n | n
Fc1cccc(Cl)c1/C=N/Nc1ccccn1 | n | n | n | n | n | n
CC1=NNC(=O)/C1=C\c1cn(-c2ccccc2)nc1-c1ccc(F)cc1 | 10µM | n | n | n | n | n
Fc1ccc(-c2oncc2-c2nnnn2-c2ccccc2)cc1F | n | n | n | n | n | n
Cc1nnc(N/N=C\c2ccc(-c3ccccc3[N+](=O)[O-])o2)n1N | 6.3µM | n | 18µM | 71µM | n | u
O=[N+]([O-])c1cccc(CNc2ccc3c(c2)CCC3)c1 | 13µM | 40µM | u | 20µM | n | 1.4µM
COc1ccc(/C=N/Nc2ccc(C(F)(F)F)cc2[N+](=O)[O-])cc1O | u | u | n | u | n | 89.1µM
Cn1c(=O)c2c(nc(SCC(=O)Nc3ccc(F)cc3F)n2Cc2ccccc2)n(C)c1=O | u | n | x | n | n | n
COc1ccc(CCNc2ccc(C(CC(N)=O)NC(=O)c3cc(OC)ccc3OC)cc2[N+](=O)[O-])cc1 (centres undefined) | 45µM | n | n | 32µM | x | u
CSc1cccc(NC(=O)CCCOc2ccc(Cl)cc2Cl)c1 | n | n | n | n | n | n
O=S(=O)(c1ccccc1)N1CCN(C(=S)Nc2ccccc2Cl)CC1 | x | n | n | n | n | n
NC(=O)c1cc[n+](CC2=C(C(=O)O)N3C(=O)[C@@H](NC(=O)[C@@H](c4ccccc4)S(=O)(=O)[O-])[C@H]3SC2)cc1 | 3.8µM | x | x | x | 11µM | x
COC(=O)/C=C/c1sc2nc(C)cc(C)c2c1N=CN(C)C | n | n | n | n | n | n
COc1ccccc1NC(=O)COC(=O)c1ccccn1 | n | n | n | n | n | n
CCn1c(SCC(=O)Nc2ccccc2C(=O)OC)nnc1-c1ccoc1C | n | n | n | n | n | n
Cc1ccnc(NC(c2ccccc2O)c2oc(CO)cc(=O)c2O)c1 (centres undefined) | 0.891µM | n | 10µM | u | n | n
COc1ccc(-c2ccc(-c3cc(=O)oc4cc(OC)c(OC)c(OC)c34)cc2)cc1OC | n | n | n | x | n | n
O=C(NC1CCCCC1)c1ccc2c(c1)N(Cc1ccccc1F)C(=O)c1ccccc1S2 | n | n | x | n | n | n
COc1cccc(CNCCCSc2nnnn2C)c1 | n | n | x | n | n | n
CC1=CC(C)(C)[N+](C)(C)c2ccc(C)cc21 | 56µM | n | n | u | n | u
COc1cccc(/C=N/NC(=O)c2ccc(COc3ccc(Cl)cc3Cl)o2)c1 | n | n | 0.79µM | n | n | n
CCNC(=O)c1sc(=S)n(CC)c1N | 13µM | n | 50µM | u | n | n
COc1ccc(S(=O)(=O)Nc2nnc(Cc3ccc(OC)c(OC)c3)s2)cc1 | n | n | 50µM | n | n | n
COC(=O)c1c(NC(=O)Cc2cccs2)sc2c1CCC(C)C2 (centres undefined) | u | n | 20µM | n | n | n
Nc1c(C(=O)N2CCCC2)sc2nc3c(cc12)CCCCCC3 | u | n | 56.2µM | n | n | n
Cc1ccc(OCCCCn2nnc3sc4c(c3c2=O)CCC(C)C4)cc1 (centres undefined) | u | n | x | u | n | n
Cc1noc(COc2ccccc2OCC(N)=O)n1 | x | n | x | x | x | n
Cc1cccc(-c2nc(CN3CCCC(C(=O)N4CCN(c5cc(Cl)ccc5C)CC4)C3)c(C)o2)c1 (centres undefined) | 14µM | n | x | u | n | n
